Data on 40 compounds can be found in PubChem BioAssay (EPA / NIEHS).

Active and inactive are the calls of the source. How the source made its calls: active means hit-call score of the fitted dose curve at least 0.9, where 1 is the maximum; inactive means score below 0.9.

The nature of this assay: ATG_AP_1_CIS: Attagene CIS-FACTORIAL HepG2 Assay for human Activator Protein 1 (AP-1) (AID 2282931). The conditions noted are these: HepG2 Attagene cis-factorial AP-1 reporter mRNA; actives raise or lower the signal. On the procedure:
ATG_CIS is a cell-based, multiplexed-readout assay that uses HepG2, a human liver cell line, with measurements taken at 24 hours after chemical dosing in a 24-well plate.ATG_AP_1_CIS is one of 52 assay component(s) measured or calculated from the ATG_CIS assay. It is designed to make measurements of mRNA induction, a form of inducible reporter, as detected with fluorescence intensity signals by Reverse transcription polymerase chain reaction (RT-PCR) and Capillary electrophoresis technology.Data from the assay component ATG_AP_1_CIS was analyzed into 1 assay endpoint. This assay endpoint, ATG_AP_1_CIS, was analyzed with bidirectional fitting relative to DMSO as the negative control and baseline of activity. Using a type of inducible reporter, measures of mRNA for gain or loss-of-signal activity can be used to understand the reporter gene at the transcription factor-level as they relate to the gene FOS and JUN. Furthermore, this assay endpoint can be referred to as a primary readout, because this assay has produced multiple assay endpoints where this one serves a reporter gene function. To generalize the intended target to other relatable targets, this assay endpoint is annotated to the dna binding intended target family, where the subfamily is basic leucine zipper.
Human liver HepG2 cells are transiently transfected with multiple reporter transcription units (MRTUs) in 6-well plates using FuGene 6 reagent (Roche; 3 ml FuGene/1 mg DNA). The MRTU constructs are regulated by a cis-regulating element (promoter). […] A major difference between the CIS and TRANS system is that in CIS activities of endogenous TFs are measured, whereas the TRANS assay evaluates changes in activities of exogenous, chimeric NR-Gal4 proteins. […] At the end of 24 hour incubation, total RNA was isolated using TriZol reagent (Invitrogen). The isolated RNA is then reverse-transcribed using oligo(dT) primer and Mo-MLV reverse transcriptase (Invitrogen) with DNAse I (Ambion) treatment for 30 min. The one-tenth of the produced cDNA was amplified by PCR using Taq DNA polymerase (Invitrogen) and two reporter sequence-specific primers. The PCR products were fluorescently labeled by primer extension with 6-arboxyfluorescein (6-FAM) 5'-labeled reporter sequence-specific primer (2 min at 95 C, 20 s at 68 C and 10 min at 72 C) and these products were digested with 5U of HpaI (New England Biolabs) for 2h at 37 C. The fragments were purified using Qiaquick PCR columns (Qiagen), analyzed on an ABI 3130xL genetic analyzer (Applied Biosystems) with peak positions identified by using a set of X-rhodamine (ROX)-labeled MapMarker1000 molecular weight standards (BioVentures). The raw capillary electrophoresis data was processed using Attagraph software (Attagene).
As to `COCCOCCOCCOCCOCCO`, the call was inactive.

With `CC(=O)C(=O)O`, the compound was called inactive.

Regarding `COc1cc(C(C)(C)C)c(O)c(C(C)(C)C)c1`, the compound was classed as inactive.

For the compound `CC1CCC(C(C)CS)CC1S` (stereo not given), the call was inactive.

Turning to `CC(CCO)CCCC(C)(C)O` (stereo not given), the compound was called inactive.

Take `CC(C#N)(CCC(=O)O)N=NC(C)(C#N)CCC(=O)O` (stereo not given): the call was inactive.

Regarding `CC(C)=CCCC(C)=CCCC(C)=CCO`, the compound was called inactive.

Turning to `NCCCCCCN`, the compound was classed as inactive.

With `O=C(O)CN(CCN(CC(=O)O)CC(=O)O)CCN(CC(=O)O)CC(=O)O`, the compound was called inactive.

In the case of `O=C1O[C@@H]2[C@@H](O)[C@H](O)O[C@@H]2[C@H]1O`, the outcome was inactive.

As to `CCCc1c(OCCCOc2ccc(OCC(=O)O)cc2)ccc(C(C)=O)c1O`, the compound was called inactive.

With `CCC(=O)OCCC(C)CCC=C(C)C` (stereo not given), the compound was called inactive.

Consider `OC1OC[C@@H](O)[C@H](O)[C@H]1O` (stereo not given in full), for which the call was inactive.

As for `CC(=O)[C@H]1CC[C@H]2[C@@H]3CC=C4C[C@@H](O)CC[C@]4(C)[C@H]3CC[C@]12C`, the call was inactive.

In the case of `CC1(CO)CN(c2ccccc2)NC1=O` (stereo not given), the compound was classed as inactive.

On to `Sc1nc(S)nc(S)n1`, for which the result was inactive.

In the case of `O=C(O)CCCCCCCCCCC(=O)O`, the call was inactive.

For the compound `Fc1c(F)c(F)c(Br)c(F)c1F`, the compound was called inactive.

Take `O=C1CCc2ccccc2O1`: the compound was called inactive.

As for `c1ccc(CCCc2ccccn2)cc1`, the outcome was inactive.

With `O=C(Oc1ccccc1)c1ccc(O)cc1`, the call was inactive.

`C=C(C)[C@@H]1CC[C@@H](C)C[C@@H]1O`: the result was inactive.

`COc1ccc(O)cc1`: the result was inactive.

Consider `C=C(C)C(=O)OCc1ccccc1`, for which the compound was classed as inactive.

As for `CCCC(C)C=O` (stereo not given), the compound was called inactive.

For the compound `COC(=O)C1=C(C)NC(C)=C(C(=O)OCCN(C)Cc2ccccc2)C1c1cccc([N+](=O)[O-])c1` (stereo not given), the outcome was inactive.

As for `OCCCCCO`, the result was inactive.

In the case of `OCCN1CCNCC1`, the outcome was inactive.

As to `NC(=O)NC1NC(=O)NC1=O` (stereo not given), the outcome was inactive.

For the compound `NC(=O)Nc1ccc(Cl)cc1`, the result was inactive.

As for `OCC(CO)(CO)COCC(CO)(CO)CO`, the compound was called inactive.

Take `C=CC(=O)OCCn1c(=O)n(CCOC(=O)C=C)c(=O)n(CCOC(=O)C=C)c1=O`: the AC50 is 53.6 µM (active).

As to `NC(N)=NC(=O)c1nc(Cl)c(N)nc1N`, the compound was classed as inactive.

With `CCCC(=O)C(C)=O`, the compound was called inactive.

`O=C(O)COCCN1CCN(C(c2ccccc2)c2ccc(Cl)cc2)CC1` (stereo not given): the compound was classed as inactive.

Regarding `CC(C)c1cccc(O)c1`, the call was inactive.

As to `CCC(=O)/C=C/C1C(C)=CCCC1(C)C` (stereo not given), the result was inactive.

Consider `C[C@H]1C[C@H]2[C@@H]3CCC4=CC(=O)C=C[C@]4(C)[C@@]3(F)[C@@H](O)C[C@]2(C)[C@@]1(O)C(=O)COP(=O)(O)O`, for which the call was inactive.

`FC1(F)C(F)(F)C(F)(F)C2(F)C(F)(C1(F)F)C(F)(F)C(F)(F)C1(F)C(F)(F)C(F)(F)C(F)(F)C(F)(F)C12F` (stereo not given): the outcome was inactive.

As for `O=C1CCCCCCCCCCCCCCO1`, the AC50 is 46.2 µM (active).

One may read the AC50 as the midpoint of the concentration-response curve, whichever way the signal moves.
